Results filed as inconclusive are left out. Activity calls are given as the source filed them. The call rests on the fitted dose curve; in most records, active means well fitted inhibition curve with a large enough effect; inconclusive means small, poorly fitted or top-dose-only effect; inactive means no such curve, though single readings can be large or run the other way.
Test: Acumen qHTS Assay for Inhibitors of the mTORC1 Signaling Pathway in WT MEF Cells: Hit Validation; further: nearly all actives have a fitted effect of over 60% in size
Conditions: Acumen imaging; series mostly up to 37.3 µM
In short: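 Read-out is immunofluorescent phospho-rpS6 (Ser235/236) normalised to PI-stained cell number, reported as % active cells using a 7.5 nM rapamycin threshold. Cells: WT or Tsc2-/-, p53-/- MEFs, compound-exposed 24 h at 37C; PI count also tracks viability.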
Potency means the concentration at half of the fitted maximal effect.

Potency, active:
Cc1ccc(CS(=O)(=O)c2ncc(Cl)c(C(=O)Nc3nnc(C(C)C)s3)n2)cc1 11.7 µM
CC(C)S(=O)(=O)c1oc(-c2ccc(F)cc2)nc1S(=O)(=O)c1ccc(F)cc1 0.521 µM
COc1ccc(OC)c(Nc2c3c(nc4ccccc24)CCC3)c1 0.585 µM
CCCCS(=O)(=O)c1oc(-c2ccc(F)cc2)nc1S(=O)(=O)c1ccc(C)cc1 5.21 µM
O=C(Cn1c(=O)c2ccccc2n(CC(=O)Nc2ccc(Cl)cc2)c1=O)NCCc1ccccc1 14.7 µM
COc1ccccc1N1CCN(Cc2cc(COC(C)C)c3cccnc3c2O)CC1 2.93 µM
CCOC(=O)c1c(NC(=O)c2nc(S(C)(=O)=O)ncc2Cl)sc(C(C)=O)c1C 2.07 µM
CCN(CC)CCOC(=O)c1ccc(NC(=O)c2nn(-c3ccc(C)cc3)c(=O)c3c2c2ccccc2n3C)cc1 1.17 µM

Potency, inactive:
CCc1ccc(C(=O)CC2(O)C(=O)N(CCc3ccccc3)c3ccc(Cl)cc32)cc1 (stereo not given)
CCOC(=O)CSc1nc2cc3c(cc2c(=O)n1CCCCCC(=O)NCc1ccc2c(c1)OCO2)OCO3
CC(C)N(C(=O)Cn1cc(S(=O)(=O)Cc2ccc(Cl)cc2)c2ccccc21)C(C)C
O=C(NCc1ccc(F)cc1)c1ccc2c(Cl)c3c(nc2c1)CCCC3
COc1ccc(S(=O)(=O)NCCc2csc3nc(-c4ccc(Cl)cc4)nn23)cc1C
COC(=O)c1ccccc1NC(=O)Cn1c(=O)n(-c2ccc(C)cc2)c(=O)c2ccccc21
CCOc1ccc(CCNCc2c(C(=O)O)n(Cc3ccc(C)cc3)c3cc(OC)ccc23)cc1
Cc1ccc(S(=O)(=O)c2nc(-c3ccco3)oc2SC(C)c2ccccc2)cc1 (stereo not given)
CC(C)(C)c1ccc(S(=O)(=O)N2CCC(c3ccncc3)CC2)cc1
CCOc1ccc(NC(=O)CN2C(=O)C(c3ccc(Cl)cc3)=NC2(C)C)cc1
CCN1CCC(N(Cc2ccc(F)cc2)C(=O)Nc2ccc(C)c(F)c2)CC1
Cc1cccc(CSc2cn(CC(=O)N3CCCCCC3)c3ccccc23)c1
Cc1cccc(NC(=O)c2c(NC(=O)C(F)(F)F)sc3c2CCCCC3)c1
COc1ccc(CCNC(=O)CCCn2nc(C)c3sc4ccccc4c3c2=O)cc1OC
Cc1c(C(=O)OC2CCC(C)CC2)[nH]c2c1C(=O)CC(c1ccc(F)cc1)C2 (stereo not given)
Cc1cccc(N(CC(=O)NCCSc2ccc(Cl)cc2)S(=O)(=O)c2ccccc2)c1C
COc1ccc(C2=NS(=O)(=O)N(C)C(C(=O)Nc3ccc(OC(F)(F)F)cc3)=C2)cc1
O=C(CCn1cnc2onc(-c3ccc(F)cc3)c2c1=O)Nc1ccc(F)c(Cl)c1
Cc1cccc(C(=O)Nc2c(C(=O)NCc3ccc(Cl)cc3)sc3nc(C)cc(C)c23)c1
Cc1ccccc1NC(=O)c1sc2nc3c(cc2c1N)CCCC3
CCOc1ccc(-n2c(C)nc3c(cnn3-c3ccc(C)cc3)c2=O)cc1
CCOc1ccc(CCNC(=O)CCc2c(C)nc3cc(-c4ccccc4OC)nn3c2C)cc1
COc1ccc(NC(=O)c2ccco2)cc1NC(=O)COc1ccccc1Cl
COc1ccc(/C=C/C(=O)Nc2ccc3nc(N4CCC(C)CC4)cc(C)c3c2)cc1OC
CC(C)CCNc1nc(Nc2ccccc2)c2cnn(C)c2n1
O=C(Nc1ccc2nc(SCC(=O)N3CCCc4ccccc43)sc2c1)c1ccccc1F
COc1ccc(OCC(=O)Nc2ccc3nn(-c4ccc(OC)cc4)nc3c2)cc1
COc1ccc(NC(=O)C(NC(=O)/C=C\c2ccc3c(c2)OCO3)c2ccccc2)cc1 (stereo not given)
CC(C(=O)NCc1cccc(Br)c1)n1ncn2cccc2c1=O (stereo not given)
Cc1ccc(C(=O)CC2(O)C(=O)N(Cc3ccccc3)c3ccc(Br)cc32)cc1 (stereo not given)
Cn1nnnc1SCCCNCc1ccccc1OCc1ccc(Cl)cc1
COc1ccc(Oc2nc3c(C)cccn3c(=O)c2/C=C(\C#N)c2nc3ccccc3[nH]2)cc1

Source: PubChem BioAssay AID651789 (National Center for Advancing Translational Sciences (NCATS), 2012)
